107 compounds from PubChem BioAssay AID1775 (NMMLSC, 2009) can be followed below.

In all, about 220,000 compounds went through this assay and about 820 (0.37%) were called active. Cut-off read from the data, not from the text of the source: active = fluorescence above about 47; inactive = the rest. This excerpt belongs to a sample that is enriched for actives.

This test can be described thus: green autofluorescence of compounds with avidin beads – biophysical, 488/530 nm, flow cytometry, artefact control, profiling panel (AID 1775). The settings on record: compound fluorescence 488/530 nm, at 10 µM, active compounds read high. (A flow cytometer gives signals particle by particle.)
Take `Brc1ccc(CSc2ccc(-c3ccco3)nn2)cc1`: the fluorescence (KMESF) was 13 (inactive). As for `Cc1ccc(-c2noc(CCC(N)=O)n2)cc1`, the fluorescence (KMESF) is 19 (inactive).

In the case of `CC(C)C(=O)Nc1c(O)c2ccccc2[nH]c1=O`, the fluorescence (KMESF) was 10 (inactive).

As for `O=C(NCCCc1ccccc1)C1CCC(CNc2c(N3CCCCC3)c(=O)c2=O)CC1` (configuration not stated), the fluorescence (KMESF) was 7 (inactive). For `Cc1ccnc(NC(=O)CCC(=O)N(CC(=O)NCCc2ccccc2)Cc2cccs2)c1`, the fluorescence (KMESF) is 9 (inactive).

As for `O=C(CSc1ccccc1F)NC1CCS(=O)(=O)C1` (configuration not stated), the fluorescence (KMESF) is 9 (inactive). The value for `C/C(=N\Nc1cccc(C(=O)O)c1)c1ccc2c(c1)Nc1ccccc1S2` was 11 (inactive); that for `CC(=O)N/N=C(\C)c1ccc(Br)cc1Br` was 173 (active); that for `CN(CC(=O)NC1CCCCC1)S(=O)(=O)c1ccc(Br)s1` was 32 (inactive). For the compound `O=C(NNS(=O)(=O)c1ccc(F)cc1)c1cnccn1`, the fluorescence (KMESF) was 10 (inactive). For `O=C(CSc1ccccc1)Nc1ccc(C(=O)Nc2cccc(O)c2)cc1`, the fluorescence (KMESF) is 15 (inactive). To `C/C(=N/Nc1ccc(Cl)cc1)c1cnnc(-c2ccccc2)n1` belongs 21 (inactive). As to `COC(=O)c1cn(C(=O)c2ccc(Cl)cc2)c2ccccc12`, the fluorescence (KMESF) was 4 (inactive). On to `CN(C)c1ccc(/C=C/C(=O)c2ccc(O)cc2)cc1[N+](=O)[O-]`, for which the fluorescence (KMESF) was 6 (inactive). As for `O=C(Cc1c[nH]c2ccccc12)OCCOC(=O)Cc1c[nH]c2ccccc12`, the fluorescence (KMESF) is 21 (inactive). In the case of `CN=C(c1ccccc1)c1c(C)cccc1C`, the fluorescence (KMESF) was 1 (inactive).

As for `CCOC(=O)c1c(/N=C/c2cc(C)ccc2O)sc2c1CCC2`, the fluorescence (KMESF) was 14 (inactive). The value for `COc1cc(NC(=S)NNC(=O)CC(C)C)c(OC)cc1Cl` was 13 (inactive); that for `FC(F)Oc1ccccc1C1CC(c2ccc(Br)s2)Nc2ncnn21` (configuration not stated) was 72 (active); that for `CCOC(=O)c1sc(NC(=O)c2ccncc2)nc1C` was 4 (inactive). To `COc1cc(CO)c(C2(CO)CCCC2)cc1OC` belongs 36 (inactive). In the case of `O=C(NC1CC1)c1ccc(-c2ccccc2)cc1`, the fluorescence (KMESF) is 11 (inactive).

As for `O=C(CCC1CCCN(Cc2ccc(O)c(Cl)c2)C1)NCc1ccccc1F` (configuration not stated), the fluorescence (KMESF) is 12 (inactive).

Turning to `CC(C)CCNC(=O)C(C)N(C(=O)Cn1nnc(-c2ccc(F)cc2)n1)C1CCCC1` (configuration not stated), the fluorescence (KMESF) is 51 (active). To `COc1ccc(Nc2ncc(F)c(N3CCOCC3)n2)cc1` belongs 5 (inactive); to `O=C(/C=C/Nc1ccccc1)c1cnc(-c2ccccc2)s1`, 49 (active); to `C/C=C/C(=O)Nc1ccc(N2CCN(c3ccc(C(F)(F)F)cn3)CC2)nc1`, 8 (inactive).

With `Cc1ccc(CN2C(=O)N/C(=C/c3cc(C)n(-c4ccccn4)c3C)C2=O)cc1`, the fluorescence (KMESF) is 16 (inactive). To `CN(CC(=O)NC1CCCCC1)S(=O)(=O)c1cccc2cccnc12` belongs 118 (active); to `COc1cc(C(=O)NCc2nnc(SCC(=O)Nc3nc4ccc(C)cc4s3)o2)cc(OC)c1OC`, 19 (inactive); to `N/C(=N\OC(=O)CCn1cccc(C(F)(F)F)c1=O)c1ccc(OC(F)(F)F)cc1`, 8 (inactive). For the compound `Fc1cccc(Cl)c1CSc1ccc(-c2ccco2)nn1`, the fluorescence (KMESF) was 49 (active). Consider `Cc1ccc(NC(=O)Nc2nnc(-c3ccncc3)s2)cc1`, for which the fluorescence (KMESF) was 6 (inactive). In the case of `CC(CO)(CO)NC(=O)c1ccc(=O)[nH]n1`, the fluorescence (KMESF) was 4 (inactive). The value for `O=C(NC1CC1)c1ccc2c(c1)NC(=O)c1ccccc1S2` was 80 (active); that for `CCCN(CCC)C(=S)Nc1cc(C(=O)OC)ccc1C(=O)OC` was 3 (inactive); that for `COC(=O)c1c(C)oc(C)c1S(=O)(=O)NCc1ccc(Cl)cc1` was 6 (inactive). As for `CCn1ccnc1CN1CCCC(C(=O)c2ccc3c4c(cccc24)CC3)C1` (configuration not stated), the fluorescence (KMESF) was 8 (inactive). Regarding `CC(NC(=O)c1ccc(N2CCNCC2)c([N+](=O)[O-])c1)C12CC3CC(CC(C3)C1)C2` (configuration not stated), the fluorescence (KMESF) was 9 (inactive). The value for `CCOC(=O)c1sc(/N=C/Nc2nc(C)c(C(=O)OCC)s2)nc1C` was 54 (active); that for `CN(CCOc1ccccc1)Cc1nc2cc(Cl)ccc2c(=O)[nH]1` was 19 (inactive). The value for `CN(C)S(=O)(=O)Oc1ccccc1C(=O)Nc1ccccc1Cl` was 81 (active); that for `CN(C)/C(=N\OC(=O)c1ccccc1)c1nonc1N` was 8 (inactive); that for `O=C(COc1cccc(-n2cnnn2)c1)NCCC1=CCCCC1` was 5 (inactive). Take `Cc1nc2nc(SCC(=O)NCc3ccco3)nn2c(C)c1Cc1ccccc1`: the fluorescence (KMESF) is 15 (inactive).

Turning to `COc1ccc(S(=O)(=O)N2CCCCCC2)cc1C(=O)OCC(=O)Nc1cc(C)on1`, the fluorescence (KMESF) is 11 (inactive). As for `Fc1ccc(Cn2nnnc2C(c2cccs2)N2CCCCCC2)cc1` (configuration not stated), the fluorescence (KMESF) is 62 (active). To `COc1ccc(-c2nnn(CC(=O)N(CCO)C(C(=O)NC3CCCC3)c3ccc(F)cc3)n2)cc1` (configuration not stated) belongs 12 (inactive); to `COC(=O)c1c(C(=O)OC)c(-c2cccc(C)c2)n2c1CS(=O)C2` (configuration not stated), 7 (inactive); to `CSc1ccc(CN2C(=O)NC3(CCCCCC3)C2=O)cc1`, 50 (active). Turning to `COc1cc2c(cc1OC)C(c1ccc(C)o1)CC(=O)N2` (configuration not stated), the fluorescence (KMESF) is 22 (inactive). Take `CNC(=S)N1CCC(NC(=O)C(Cc2ccc(F)cc2)NC(C)=O)CC1` (configuration not stated): the fluorescence (KMESF) is 10 (inactive). On to `CCNC(=O)CCc1nc(-c2ccc(C(C)(C)C)cc2)no1`, for which the fluorescence (KMESF) is 49 (active). The value for `CCOc1ccc(S(=O)(=O)N/N=C(\C)c2ccc(Cl)c(Cl)c2Cl)cc1` was 7 (inactive); that for `Cc1ccc(N/C=C/C(=O)c2ccccc2)cc1C` was 14 (inactive); that for `CCCCCCCCCCCCC(NC(C)=O)(C(=O)OCC)C(=O)OCC` was 6 (inactive). To `CCN1CCN(Cc2c(O)ccc3c(=O)c(-c4ccc(OC)c(OC)c4)c(C(F)(F)F)oc23)CC1` belongs 16 (inactive). The value for `CNC(=S)NNC(=O)c1oc2nc(-c3ccccc3)cc(-c3ccco3)c2c1N` was 7 (inactive); that for `CCOC(=O)CC(NC(=O)C1c2ccccc2Oc2ccccc21)c1ccc(C)cc1` (configuration not stated) was 11 (inactive); that for `O=C(/C=C/c1ccc(Cl)c([N+](=O)[O-])c1)c1ccc(O)cc1` was 6 (inactive).

As to `Cc1ccccc1CS(=O)(=O)CC1(O)CCN(C(=O)c2cccc(C(F)(F)F)c2)CC1`, the fluorescence (KMESF) is 88 (active). Regarding `Cc1c(NC(=S)Nc2ccccc2)c(=O)n(-c2ccccc2)n1C`, the fluorescence (KMESF) is 4 (inactive). `O=C(COC(=O)Cn1cnc2ccccc2c1=O)NCc1ccccc1Cl`: the fluorescence (KMESF) was 58 (active). The value for `CCCn1c(SCC(=O)N2CCc3ccccc32)nnc1-c1ccncc1` was 7 (inactive).

Take `CC(C)(C)Nc1c(-c2cccs2)nc2ccccn12`: the fluorescence (KMESF) was 9 (inactive). The value for `O=C1NC2(CCCCCC2)C(=O)N1CCS(=O)(=O)Oc1ccccc1` was 12 (inactive).

For `Cn1c(CCC(=O)OCC(=O)NCc2ccccc2Cl)nc(=O)c2ccccc21`, the fluorescence (KMESF) was 21 (inactive).

Regarding `CC(C(=O)NC1CCCC1)N(c1ccc(Oc2ccccc2)cc1)S(C)(=O)=O` (configuration not stated), the fluorescence (KMESF) was 9 (inactive). Turning to `COC(=O)c1ccc(S(=O)(=O)N(CCO)Cc2ccccc2)n1C`, the fluorescence (KMESF) was 6 (inactive). For the compound `Cc1ccc(S(=O)(=O)/N=C(/NC(=S)Nc2c(C)n(C)n(-c3ccccc3)c2=O)c2ccccc2)cc1`, the fluorescence (KMESF) was 53 (active).

For `S=C(NCCc1ccccc1)NCc1ccccc1Cl`, the fluorescence (KMESF) was 13 (inactive).

`Clc1ccc(C[n+]2cc(-c3ccccc3)n3c2CCC3)cc1`: the fluorescence (KMESF) was 7 (inactive). The value for `Cc1ccc(-n2c(C)cc(C(=O)CSc3nnc4ccccn34)c2C)cc1` was 11 (inactive); that for `N#Cc1ccc(N2Cc3ccccc3/C2=N/C(=O)Nc2ccc(Cl)cc2)cc1` was 15 (inactive); that for `Cn1c(=O)c2c(ncn2CCc2ccccc2)n(C)c1=O` was 11 (inactive).

As to `Cc1nc2c(-c3ccc(F)cc3)c(C)nn2c(C)c1CCC(=O)NCc1ccco1`, the fluorescence (KMESF) was 6 (inactive). For `Cc1ccc(NC(=O)c2cccnc2C(=O)Nc2ccc(C)cc2)cc1`, the fluorescence (KMESF) is 10 (inactive). To `CCN(CC(=O)Nc1cccc(S(N)(=O)=O)c1)Cc1nc2ccccc2c(=O)[nH]1` belongs 7 (inactive); to `OCCn1c(-c2ccccc2)csc1=Nc1ccccc1`, 3 (inactive); to `CC1=CC(=C(C#N)c2nc3ccccc3s2)C=C(C)N1c1ccc(F)cc1F`, 9 (inactive). To `CC(C)/C=N/NC(=O)c1cc(Br)ccc1O` belongs 2 (inactive); to `CC(=O)c1cnc(-c2ccccc2)s1`, 9 (inactive). Turning to `CCCC1C(c2ccccc2)C(C#N)(C#N)C2(C#N)CC1(N)NC2=O` (configuration not stated), the fluorescence (KMESF) was 90 (active). Regarding `Cc1cc(=O)n2[nH]c(-c3sccc3-n3c(C)ccc3C)cc2n1`, the fluorescence (KMESF) was 5 (inactive). To `CN(c1ccccc1)c1ccc(/C=c2\s/c(=C(/C#N)C(=O)C(C)(C)C)n(Cc3ccco3)c2=O)cc1` belongs 453 (active); to `Cc1ncoc1C(=O)N1CCCC(C(=O)c2ccc3c4c(cccc24)CC3)C1` (configuration not stated), 10 (inactive). As to `O=C(/C=C/c1ccco1)Nc1cccc(-c2nc3ccccc3[nH]2)c1`, the fluorescence (KMESF) was 9 (inactive). The value for `Cc1cc(C(=O)NCCc2ccc(Cl)cc2)n(-c2ccccc2)n1` was 6 (inactive). Consider `CCOCN(C(=O)Cn1c(C(C)O)nc2ccccc21)c1c(C)cccc1CC` (configuration not stated), for which the fluorescence (KMESF) is 57 (active). To `CCc1ccccc1NC(=O)Cc1cn(C)c2ccccc12` belongs 10 (inactive); to `Cc1cc(N2CCN(c3ccc(F)cc3)CC2)n2ncnc2n1`, 9 (inactive); to `COC(=O)CNC(=O)c1ccc(OC2CCN(C(=O)C3CC3)CC2)cc1`, 7 (inactive). The value for `COc1ccccc1NC(=O)C[n+]1ccccc1` was 10 (inactive). As for `CC1CCc2c(c3ccccc3[nH]c2=O)O1` (configuration not stated), the fluorescence (KMESF) was 57 (active).

Regarding `COc1cc(N2CCCC2)c(OC)cc1/C=C(/C#N)c1cccc(Br)c1`, the fluorescence (KMESF) is 47 (active). To `Fc1ccccc1C(c1nnnn1Cc1ccc2c(c1)OCO2)N1CCN(Cc2ccccc2)CC1` (configuration not stated) belongs 5 (inactive); to `CC(C)(C)OC(=O)N/N=C/c1cn(-c2ccccc2)nc1-c1cccnc1`, 13 (inactive); to `Cc1[nH]nc(SCC(=O)NCC(C)C)c1[N+](=O)[O-]`, 6 (inactive).

For `CCOC(=O)c1nc(C)n(-c2ccc(Cl)cc2Cl)n1`, the fluorescence (KMESF) is 8 (inactive).

With `O=C(NCCOc1ccccc1Cl)C(=O)Nc1ccccc1`, the fluorescence (KMESF) is 2 (inactive).

On to `Cc1ccc2nc(-c3cccnc3)c(NC3CCCC3)n2c1`, for which the fluorescence (KMESF) was 9 (inactive).

For `CC(O)c1nc2ccccc2n1Cc1ccc([N+](=O)[O-])cc1` (configuration not stated), the fluorescence (KMESF) is 7 (inactive). On to `O=C1CC(N2CCN(c3ccc(F)cc3)CC2)C(=O)N1c1ccccc1` (configuration not stated), for which the fluorescence (KMESF) was 9 (inactive). For the compound `C=CCn1c(=S)sc2c(=O)[nH]c(C)nc21`, the fluorescence (KMESF) is 3 (inactive). For `O=C(CCCCCN1C(=O)c2cccc3cccc(c23)C1=O)NCc1ccco1`, the fluorescence (KMESF) is 4 (inactive). To `COc1ccc(N2CC(C)Cn3c2nc2c3c(=O)n(Cc3ccccc3F)c(=O)n2C)c(OC)c1` (configuration not stated) belongs 54 (active); to `Cc1ccccc1C(OCCN(C)C)C1CCCCC1` (configuration not stated), 13 (inactive).
